Experimental data: PubChem BioAssay
Calls of active or inactive are those of the source. Unless noted, no rule for the calls is given here.

Experiments:
[1] = compound effects on lung adenocarcinoma cell viability – A549, calcein-AM fluorescence, 48 h, basal, profiling panel (AID 1162); details: higher = more signal; also: test concentration not given here
[2] = compound effects on differentiated 3T3-L1 adipocyte viability – cell-based, 3T3-L1 adipocytes, calcein-AM fluorescence, 48 h, basal, profiling panel (AID 1163); details: 3T3-L1 adipocytes viability, higher = more signal; also: test concentration not given here
[3] = compound effects on hepatocellular carcinoma cell viability – HepG2, calcein-AM fluorescence, 48 h, basal, profiling panel (AID 1164); details: higher = more signal; also: test concentration not given here
[4] = compound effects on multiple myeloma cell viability – MM1S, calcein-AM fluorescence, 48 h, basal, profiling panel (AID 1165); details: higher = more signal;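 also: viability of MM1S multiple myeloma cells under basal unstimulated conditions; test concentration not given here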
[5] = calcein-AM signal in unstimulated myeloma cells – cell-based, calcein-AM fluorescence, 48 h, PK04 Diversity Set, profiling panel (AID 1166); details: RPMI8226 myeloma viability, higher = more signal;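 also: cells grown under basal conditions without added stimulus; test concentration not given here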
[6] = JC-1 mitochondrial signal, unstimulated HepG2 cells – cell-based, JC-1 fluorescence, 24 h, 100 nL compound, profiling panel (AID 1167); details: HepG2 mitochondrial potential, higher = more signal; also: test concentration not given here
[7] = JC-1 mitochondrial signal, unstimulated adipocytes – cell-based, JC-1 fluorescence, 3T3-L1 adipocytes, 24 h, 100 nL compound, profiling panel (AID 1168); details: JC-1 mitochondrial fluorescence, higher = more signal, called active from +8 up or from −8 down; also: test concentration not given here
[8] = JC-1 mitochondrial signal, unstimulated myeloma cells – cell-based, JC-1 fluorescence, RPMI8226, 24 h, 100 nL compound, profiling panel (AID 1169); details: JC-1 mitochondrial potential fluorescence, higher = more signal; also: test concentration not given here
[9] = JC-1 mitochondrial signal, unstimulated MM1S myeloma – cell-based, JC-1 fluorescence, 24 h, 100 nL compound, profiling panel (AID 1170); details: MM1S mitochondrial potential, higher = more signal; also: test concentration not given here
[10] = resazurin metabolic signal in A549 cells – cell-based, resazurin fluorescence, 24 h, PK04 Diversity Set, profiling panel (AID 1171); details: A549 viability, higher = more signal, called active from +8 up or from −8 down; also: test concentration not given here
[11] = resazurin metabolic signal in HepG2 cells – cell-based, resazurin fluorescence, 24 h, PK04 Diversity Set, profiling panel (AID 1172); details: HepG2 viability, higher = more signal; also: test concentration not given here
[12] = budding yeast growth changes without added modifier – OD600, strain BY4716, 24 h, basal condition, primary screen (AID 1173); details: S. cerevisiae BY4716 growth, OD600, 24 h; higher = more signal, called active from +8 up or from −8 down
[13] = viability profiling in MM1S myeloma cells – cell-based, resazurin fluorescence, basal, 24 h, PK04 Diversity Set, profiling panel (AID 1174); details: higher = more signal, called active from +8 up or from −8 down; also: test concentration not given here
[14] = biological target: Dihydroorotate dehydrogenase (quinone), mitochondrial (Plasmodium falciparum (isolate 3D7)) (UniProt Q08210); test: inhibition of P. falciparum DHODH – biochemical, C-terminal His tag, absorbance 600 nm, primary screen (AID 1175); details: PfDHODH enzyme, DCIP absorbance 600 nm; higher = more signal, called active from +8 up or from −8 down;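 also: recombinant parasite enzyme with a five histidine tag at its C terminus; test concentration not given here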
[15] = inhibition of PAO1 biofilm formation – strain PAO1, LB-PBS medium, absorbance 600 nm, primary screen (AID 1176); also: test concentration not given here; details: P. aeruginosa PAO1 growth/biofilm, A600, 12 h; higher = more signal
[16] = growth modulation of vineyard yeast isolate – strain RM11-1a, OD600, basal, 24 h, primary screen (AID 1177);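 also: cultures grown under basal conditions with no added stressor; test concentration not given here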; details: S. cerevisiae RM11-1a growth, OD600, 24 h; higher = more signal, called active from +8 up or from −8 down
[17] = growth of efflux-deficient E. coli DRC39 – strain DRC39, OD650, 24 h, E. coli filamentation inducers, primary screen (AID 1178);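 also: growth measured as culture turbidity by optical density at 650 nm; test concentration not given here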; details: E. coli DRC39 acrAB, higher = more signal, called active from +8 up or from −8 down
[18] = growth of efflux-deficient E. coli DRC39 – strain DRC39, OD650, 48 h, E. coli filamentation inducers, primary screen (AID 1179);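 also: screen aims at cell division blockers that make cells filament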; details: E. coli DRC39 delta-acrAB growth, higher = more signal, called active from +8 up or from −8 down
[19] = viability profiling in RPMI8226 myeloma cells – cell-based, resazurin fluorescence, basal, 24 h, PK04 Diversity Set, profiling panel (AID 1180); details: higher = more signal;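 also: RPMI8826 multiple myeloma cell line at 5000 cells per well; test concentration not given here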
[20] = biological target: E3 ubiquitin-protein ligase XIAP (Homo sapiens) (UniProt P98170); test: small molecules binding XIAP protein – biophysical, small-molecule microarray, fluorescence 635 nm, primary screen (AID 1181); details: higher = more signal;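 also: score merges 667 nm emission and signal to noise over triplicate slides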
Sequence of E3 ubiquitin-protein ligase XIAP (Homo sapiens) (P98170 whole entry, looked up): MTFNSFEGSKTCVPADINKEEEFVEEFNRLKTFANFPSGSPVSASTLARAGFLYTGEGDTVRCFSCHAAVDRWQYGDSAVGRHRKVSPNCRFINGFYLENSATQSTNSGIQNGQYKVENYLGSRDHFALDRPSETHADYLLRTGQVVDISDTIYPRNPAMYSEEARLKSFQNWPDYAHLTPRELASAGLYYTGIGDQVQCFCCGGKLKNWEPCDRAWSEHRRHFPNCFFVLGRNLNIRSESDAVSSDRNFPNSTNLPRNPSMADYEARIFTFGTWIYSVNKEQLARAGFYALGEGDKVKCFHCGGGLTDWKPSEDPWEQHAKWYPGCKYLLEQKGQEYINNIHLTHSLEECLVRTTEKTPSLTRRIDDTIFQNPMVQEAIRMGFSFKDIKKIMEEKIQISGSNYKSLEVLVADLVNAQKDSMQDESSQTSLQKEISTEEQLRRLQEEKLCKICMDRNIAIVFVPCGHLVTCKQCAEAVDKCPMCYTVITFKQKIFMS

Sequence of Dihydroorotate dehydrogenase (quinone), mitochondrial (Plasmodium falciparum (isolate 3D7)) (Q08210 whole entry, looked up): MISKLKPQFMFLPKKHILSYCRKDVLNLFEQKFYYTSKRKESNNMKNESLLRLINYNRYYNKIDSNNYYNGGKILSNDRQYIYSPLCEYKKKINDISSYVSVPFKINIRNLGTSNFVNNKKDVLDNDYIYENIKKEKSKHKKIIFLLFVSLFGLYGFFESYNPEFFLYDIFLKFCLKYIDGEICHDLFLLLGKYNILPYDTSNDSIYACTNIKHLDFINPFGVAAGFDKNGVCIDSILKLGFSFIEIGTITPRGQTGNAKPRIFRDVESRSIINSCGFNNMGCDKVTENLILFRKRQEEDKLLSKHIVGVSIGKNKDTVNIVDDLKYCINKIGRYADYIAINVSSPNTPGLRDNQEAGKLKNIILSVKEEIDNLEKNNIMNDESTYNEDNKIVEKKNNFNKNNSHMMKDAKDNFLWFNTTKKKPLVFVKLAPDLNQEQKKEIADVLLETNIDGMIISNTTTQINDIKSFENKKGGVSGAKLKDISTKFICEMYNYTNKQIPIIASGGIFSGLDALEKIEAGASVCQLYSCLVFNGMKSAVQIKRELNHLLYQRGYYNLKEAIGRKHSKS

SMILES | z-score [1] | z-score [2] | z-score [3] | z-score [4] | z-score [5] | z-score [6] | z-score [7] | z-score [8] | z-score [9] | z-score [10] | z-score [11] | z-score [12] | z-score [13] | composite z-score [14] | z-score [15] | z-score [16] | z-score [17] | z-score [18] | z-score [19] | composite z-score [20]
O=C(NCCN1CCOCC1)[C@@H]1c2ccccc2C(=O)N(Cc2cc(F)cc(C(F)(F)F)c2)[C@H]1c1ccc(CO)cc1 | 1.22 | 0.767 | 1.2 | 0.34 | -0.671 | 1.97 | 0.13 (inactive) | 0.738 | -0.119 | 0.935 (inactive) | -0.375 | -0.191 (inactive) | 0.362 (inactive) | -0.517 (inactive) | -0.0807 (inactive) | -0.64 (inactive) | 0.552 (inactive) | -0.232 (inactive) | 0.419 | 0.0451
Cc1ccc(N2C(=O)c3ccccc3[C@](C)(C(=O)NCCN3CCOCC3)[C@@H]2c2ccc(CO)cc2)nc1 | -0.68 | 0.994 | -0.808 | 0.839 | -1.49 | 0.144 | -0.674 (inactive) | -0.628 | 0.0375 | 0.667 (inactive) | -0.946 | -0.574 (inactive) | 0.438 (inactive) | 0.255 (inactive) | 0.31 (inactive) | 0.548 (inactive) | -0.0943 (inactive) | -0.126 (inactive) | 0.274 | 0.086
COCCOC(=O)N1C(=O)[C@@]2(c3cc(C#CC4=CCCCC4)ccc31)[C@H](c1ccc(OCCO)cc1)N1[C@H](c3ccccc3)[C@H](c3ccccc3)OC(=O)[C@H]1[C@@H]2C(=O)Nc1nc2ccccc2s1 | 0.642 | 0.0841 | -0.153 | -0.381 | -0.259 | -2.79 | -0.216 (inactive) | -0.932 | -1.63 | -0.057 (inactive) | 1.16 | 1.65 (inactive) | -0.396 (inactive) | 0.123 (inactive) | 3.34 (inactive) | 2.68 (inactive) | -0.169 (inactive) | 0.422 (inactive) | 0.584 | 0.061
Cc1ccc(S[C@]2(C(=O)NCC(C)C)CC(=O)N(Cc3ccccc3)[C@@H]2c2ccc(CO)cc2)cc1 | 0.204 | 0.38 | -0.056 | -1.32 | -0.152 | -0.135 | -0.239 (inactive) | 0.205 | 0.435 | 1.23 (inactive) | 0.408 | -0.841 (inactive) | 0.559 (inactive) | -0.586 (inactive) | 0.525 (inactive) | -0.341 (inactive) | 0.298 (inactive) | -0.667 (inactive) | 0.505 | 0.104
COC(=O)[C@@]1(Cc2ccccc2)[C@H]2c3cc(C(=O)N(C)C)n(Cc4ccccc4)c3C[C@H]2CN1C(=O)c1ccccc1 | -1.19 | -0.93 | -0.775 | -0.143 | -0.747 | 1.14 | -0.655 (inactive) | 0.599 | -1.06 | -0.407 (inactive) | -0.853 | 2.1 (inactive) | -1.5 (inactive) | -0.252 (inactive) | 0.246 (inactive) | 1.6 (inactive) | -0.656 (inactive) | -0.411 (inactive) | -1.05 | 0.294
COCCOC(=O)N1C(=O)[C@@]2(c3cc(C#Cc4ccc(OC)cc4)ccc31)[C@H](c1ccc(OCCO)cc1)N1[C@H](c3ccccc3)[C@H](c3ccccc3)OC(=O)[C@H]1[C@@H]2C(=O)N1CCc2cc(OC)c(OC)cc2C1 | 0.618 | 0.979 | 0.156 | 0.427 | 0.959 | -0.343 | 2.92 (inactive) | -0.322 | -1.24 | 0.216 (inactive) | 1.04 | 2.62 (inactive) | 1.02 (inactive) | -0.0321 (inactive) | 3.34 (inactive) | 3.55 (inactive) | -0.148 (inactive) | 0.0574 (inactive) | 0.928 | -0.0476
C=CCN1Cc2ccccc2C[C@]2(N=C(c3ccc(OCCCO)cc3)O[C@@H]2c2ccccc2)C1=O | -0.584 | 0.975 | -0.676 | -3.58 | -3.71 | 0.96 | 0.101 (inactive) | -1.16 | -0.762 | -2.13 (inactive) | -0.677 | -1.35 (inactive) | -2.24 (inactive) | -1.1 (inactive) | 1.32 (inactive) | -0.211 (inactive) | 1.13 (inactive) | 1.09 (inactive) | -2.07 | -0.186
C=CC[C@@]1(C(=O)NCc2ccccc2)N=C(c2ccc(OCCCO)cc2)O[C@@H]1c1ccccc1CN=[N+]=[N-] | -0.651 | 0.115 | -1.09 | -1.84 | -3 | -0.675 | -1.85 (inactive) | -0.979 | -0.975 | -1.23 (inactive) | -0.46 | 1.36 (inactive) | -1.89 (inactive) | 1.63 (inactive) | 1.1 (inactive) | 2.33 (inactive) | 0.537 (inactive) | -0.793 (inactive) | -1.45 | 0.404
CCCC[C@H]1OB(O)C[C@H]2C1=C(C)Cn1c(=O)n(-c3ccccc3)c(=O)n12 | 0.673 | 0.465 | 0.173 | -0.337 | -0.108 | 0.546 | 0.299 (inactive) | -0.903 | -0.503 | 0.0548 (inactive) | 0.916 | 0.422 (inactive) | -0.441 (inactive) | -0.0299 (inactive) | -0.638 (inactive) | 0.218 (inactive) | -0.13 (inactive) | -0.605 (inactive) | 0.191 | -0.0599
